Compound activity: PubChem BioAssay, National Center for Advancing Translational Sciences (NCATS)
D1 agonist = agonists of human D1 dopamine receptor | P21728 | activation, % at 2 µM | HEK293 T-REx D1 cells, calcium flux, agonist mode | hit rate 1% among 360,000; note: 0% is about no effect
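Inducible HEK293 T-REx D1 cells, force-coupled to calcium signalling, were plated at 4000 cells/well with tetracycline and held overnight at 30 C. After no-wash calcium dye loading, compound-evoked calcium rise over 180 s flagged agonists.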
LDHA inh = LDHA (human) enzyme inhibition; AID 1347041; P00338; purified LDHA, NADH/diaphorase-resazurin fluorescence; hits give low values; activity change, % (values are at about 110 or 230 µM); hit rate 0.15% among 480,000; in the data active = activity change below about -30%;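 note: plate controls were DMSO wells for no effect and wells without enzyme for full effect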
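Enzyme activity of human lactate dehydrogenase 5 (2 nM; 0.06 mM NADH, 0.2 mM pyruvate, 5 min, RT) is measured via a resazurin/diaphorase fluorescence readout of residual NADH.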
TRHR agonist = activates the human TRH receptor | activation, % at 2 µM | TRHR cells, calcium flux fluo-8, FDSS agonist mode | AID 493084 | P34981 | hit rate 0.18% among 360,000; note: 0% is about no effect
Target sequence (P34981 whole entry, looked up): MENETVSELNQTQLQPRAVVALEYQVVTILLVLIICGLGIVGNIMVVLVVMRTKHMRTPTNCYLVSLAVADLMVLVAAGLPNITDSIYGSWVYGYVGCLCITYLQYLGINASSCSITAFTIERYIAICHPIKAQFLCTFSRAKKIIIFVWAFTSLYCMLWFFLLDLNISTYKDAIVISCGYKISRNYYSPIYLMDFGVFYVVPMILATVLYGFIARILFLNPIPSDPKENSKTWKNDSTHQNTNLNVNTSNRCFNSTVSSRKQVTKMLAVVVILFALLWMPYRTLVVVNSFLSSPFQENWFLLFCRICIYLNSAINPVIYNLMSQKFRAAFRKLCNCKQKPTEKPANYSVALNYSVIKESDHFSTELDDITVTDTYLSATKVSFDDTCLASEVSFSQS
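TRHR-expressing cells, plated overnight in medium with 10% serum, were loaded with fluo-8 calcium dye at room temperature. After a 10 s baseline, library compound was pin-added and calcium release was recorded kinetically (ex 480/em 530) as agonist response.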
D1 antag = antagonists of human D1 dopamine receptor | P21728 | HEK293 TREx D1 cells, calcium flux, dopamine EC80; hits give low values | activity change, negative = inhibition, % at 10 µM | hit rate 3.2% among 360,000; in the data active = activity change below about -30%; note: % is set by controls: 0 for no effect and ±100 for the full control effect
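Cells carrying a force-coupled, tetracycline-inducible human D1 receptor report calcium flux. Each well gets a 10 s baseline, compound with 180 s monitoring, then an EC80 dopamine stimulus with a second 180 s kinetic read.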
TRHR enhancer = allosterically enhances the human TRH receptor; AID 493056; TRHR cells, fluo-8 calcium fluorescence, EC20 TRH enhancement; enhancement, % at 2 µM; P34981; hit rate 0.66% among 360,000; in the data active = enhancement above about 30%; note: 0% is about no effect
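TRHR-expressing cells loaded with fluo-8 calcium dye were read kinetically (ex 480/em 530) during compound addition, then stimulated with an EC20 of TRH (10 nM final). Enhancement of the Gq-mediated intracellular calcium response was scored.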
D1 PAM = potentiators of human D1 dopamine receptor | HEK293 TREx D1 cells, calcium flux, dopamine EC20 potentiation | P21728 | potentiation, % at 10 µM | hit rate 0.036% among 360,000 | AID 504651; in the data active = potentiation above about 30%; note: 0% is about no effect
Numbers without * were called inactive; / = no result shown; ! = a repeat was not active. Hits are enriched below; roughly 3.6% of the tested compounds scored in any of these assays. Cut-off read from the data, not from the text of the source, unless noted: active = activation above about 30%; inactive = the rest.

SMILES | D1 agonist | LDHA inh | TRHR agonist | D1 antag | TRHR enhancer | D1 PAM
CNc1nc(-c2ccc3c(c2)CCN3C(=O)CC(C)(C)C)c(C)s1 | 3 | 1 | 0 | -35* | 8 | 2
CCN(Cc1ccccc1)C(=O)C(=O)c1c(C)n(C)c2ccccc12 | / | 3 | / | / | / | /
COc1ccccc1NC(=O)Cn1c(=O)n(-c2cccc(Cl)c2)c(=O)c2c1c1cc(C)ccc1n2C | 48* | -5 | 0 | -4 | -4 | 3
N#Cc1nc(-c2ccco2)oc1N1CCN(C(=O)c2ccc(Cl)cc2)CC1 | / | 10 | / | / | / | /
CCN(CCCNC(=O)CN1N=C(c2ccc(OC)cc2)CCC1=O)c1cccc(C)c1 | 0 | 6 | -1 | -40* | -6 | -4
COC(=O)c1cc(NCc2cc(Cl)c(OCC(N)=O)c(OC)c2)ccc1N1CCOCC1 | / | 7 | / | / | / | /
CCOP(=O)(OCC)c1nc(-c2ccc(Br)cc2)oc1N1CCCCC1 | 4 | -2 | -2 | -45* | 3 | -9
CC(c1ccccc1)N(C)C(=O)Cc1c[nH]c2ccccc12 (stereo not given) | / | 11 | / | / | / | /
O=C(Cn1nc(N2CCN(c3ccccc3)CC2)ccc1=O)NCc1ccccc1F | 0 | 3 | 0 | -37* | -3 | -3
O=C(c1cccc(F)c1)N1CCN(Cc2c[nH]c3ccccc23)CC1 | 1 | -18 | 1 | -55* | -2 | -5
COC(=O)c1ccc2[nH]c(CO)c(-c3ccccc3)c2c1 | 8 | -4 | 1 | -9 | -1 | -2
Cc1noc(C(C)N2CCN(C(=O)c3ccccn3)CC2)n1 (stereo not given) | / | -15 | / | / | / | /
Cc1ccccc1N=C1SCC(=O)N1Cc1ccccc1 | 9 | -4 | 0 | 20 | -6 | 0
Cc1ccc(NC(=O)c2ncoc2-c2ccc(C)o2)c(Cl)c1 | / | 2 | / | / | / | /
Cc1cc(C)c2c(c1)C(O)(CC(=O)c1ccco1)C(=O)N2 (stereo not given) | / | 5 | / | / | / | /
Cc1ccc(NC(=S)N2CCCCCC2)c(C)c1 | 4 | -1 | 1 | 3 | -7 | -5
CCOc1ccc(/C(C)=N/NC(=O)c2nnn(-c3nonc3N)c2-c2cccs2)cc1 | 115* | -11 | 3 | 107 | 12 | 41*
CCN1CCN(CCCNC(=O)C2CCCN(c3nc4c(C)cc(C)cc4s3)C2)CC1 (stereo not given) | -1 | -5 | 0 | -35* | 4 | -9
COc1ccc(C2/C=C\CN(C(=O)c3ccc(C)cc3)[C@H](Cc3ccccc3)C(=O)N2Cc2ccc(F)cc2)cc1 (stereo not given in full) | 3 | 1 | 0 | -50* | 6 | 6
Cc1ccccc1OCC(=O)Nc1sc2c(c1C(=O)OC(C)C)CCCC2 | 45* | -3 | -1 | 4 | 4 | 2
CCN(CC(=O)Nc1c(F)cccc1F)C(=O)CCNS(=O)(=O)c1ccc(F)c(F)c1 | / | 5 | / | / | / | /
COc1ccc2c(c1)CCCN2C(=O)c1cc2ccc(F)cc2nc1C | / | 26 | / | / | / | /
CC(NC(=O)c1ccccc1F)C(C)(C)C (stereo not given) | / | 6 | / | / | / | /
COc1ccc(C(=O)Sc2ccc(C)cc2)cc1 | / | 11 | / | / | / | /
COC(=O)c1ccc(/C=N/OCC(=O)NCc2ccc(F)cc2)cc1 | 1 | -3 | -1 | -51* | -1 | -4
SMILES | D1 agonist | LDHA inh | TRHR agonist | D1 antag | TRHR enhancer | D1 PAM
O=C(Nc1cccc(F)c1)c1cc(S(=O)(=O)N2CCOCC2)cs1 | 7 | 0 | 0 | -84* | 1 | -1
COc1cc(NC(=O)c2cc3ccccc3cc2O)c(OC)cc1Cl | 17 | 0 | 5 | -58* | -15 | -10
COc1ccc(C(=O)NC(=S)Nc2ccc(CN3CCCCC3)cc2)cc1Cl | 9 | -5 | 1 | 8 | 2 | -5
CN(C)S(=O)(=O)N1CCC(Oc2cccc(C(=O)NCCC3=CCCCC3)c2)CC1 | 31* | -9 | 1 | -31* | -10 | -1
CCOC(=O)C1CCN(C(c2cccc(OC)c2)c2sc3nc(C)nn3c2O)CC1 (stereo not given) | 0 | -10 | 0 | -31* | 3 | -9
NNC(=O)c1cc2sccc2s1 | -1 | -8 | 1 | -36* | -16 | -6
Cc1ccccc1-c1nc(CS(=O)CC(=O)NCCc2ccc(Cl)cc2)c(C)o1 (stereo not given) | 34*! | 1 | 0 | -65*! | 17 | -11
CC(=O)Nc1ccc(NC(=O)c2ccccc2C)cc1 | -1 | -7 | 0 | 6 | 2 | 6
CC(C)N1CCN(Cc2cccn2-c2nccs2)CC1CCO (stereo not given) | 14 | 0 | 2 | 6 | 36* | 1
Cc1ccc(C2=NN(S(C)(=O)=O)C(c3ccc(F)cc3)C2)cc1 (stereo not given) | / | -4 | / | / | / | /
O=C(/C=C/c1ccccc1Cl)N[C@@H]1C[C@H]2CC[C@@H]1C2 | / | 1 | / | / | / | /
Cc1nn(-c2ccccc2)c(Cl)c1CN(C(=O)CCl)c1ccc(Cl)cc1 | 2 | -3 | -1 | -57* | -18 | -8
CCCc1c(C)nc(N2CCN(c3ccc(F)cc3)CC2)[nH]c1=O | 13 | -3 | 0 | -30* | -4 | -1
CCCCCCn1nc(C(=O)Nc2cccc(S(=O)(=O)N3CCOCC3)c2)c2ccccc2c1=O | / | 6 | / | / | / | /
CCOC(=O)N1CCC(NC(=O)c2ccc(CNS(=O)(=O)c3ccc(F)cc3)cc2)CC1 | 4 | -8 | 0 | -34* | -7 | -5
CN(C)S(=O)(=O)c1cccc(NC(=O)CCCSc2ccccc2)c1 | 10 | 3 | -2 | -23 | 14 | -17
COCc1nnc(NC(=O)c2ccc3ccn(Cc4ccccc4)c3c2)s1 | / | -1 | / | / | / | /
OC(CCCN1CCCCC1)(c1ccccc1)c1ccccc1 | 3 | -1 | 0 | -34* | 4 | -3
CC1=Nc2ccccc2/C1=C/c1sc(=N)n(-c2nccs2)c1O | 58* | -8 | 16 | -8 | -1 | -4
CCN(Cc1cccs1)C(=O)c1cccc(C#N)c1 | / | -7 | / | / | / | /
COc1cccc(CNC(=O)CCCNS(=O)(=O)c2cccs2)c1 | 3 | -7 | 3 | -92* | -15 | -12
